Results filed as inconclusive are left out. Activity calls are given as the source filed them. The call rests on the fitted dose curve; in most records, active means well fitted curve in the direction sought with a large enough effect; inconclusive means small, poorly fitted or top-dose-only effect, or another doubt; inactive means no such curve, though single readings can be large; an effect the other way counts as inactive or inconclusive.
Tests used:
[1] = target: ATP-dependent 6-phosphofructokinase (Trypanosoma brucei brucei) (UniProt O15648); experiment: qHTS Assay to Find Inhibitors of T. brucei phosphofructokinase: hit validation (AID 492961);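 further: luminescence reports ADP formed as PFK phosphorylates fructose-6-phosphate with ATP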
In short: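 Reaction: 0.1 M triethanolamine pH 8.0, 5 mM MgCl2, F6P 0.5 mM, ATP 0.1 mM, PFK 1.25 nM, 45 min RT. Read-out: ADP-Glo luminescence. Analysis: concentration-response fits, classed by r2 and efficacy.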

[2] = S16 Schwann cell PMP22 intronic element firefly luciferase assay (AID 624032); further: nearly all actives have a fitted effect of over 30% in size; further: potency means the concentration at half of the fitted maximal effect
In short: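 Rat S16 Schwann cells stably carrying a PMP22 intronic element-driven Fluc reporter were seeded overnight, then exposed to compounds for 24 h at 37 °C. Luminescence was normalized to PTC124 (positive control) and DMSO (0% activity).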

ATS189 = experiment: qHTS profiling for inhibitors of Plasmodium falciparum proliferation (AID 504749); further: nearly all actives have a fitted effect of over 60% in size; further: potency means the concentration at half of the fitted maximal effect; details: P. falciparum in erythrocytes, SYBR Green DNA, 72 h; series mostly up to 12.8 µM
In short: (§1)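 Quantitative HTS: compounds pinned into medium, infected erythrocytes added (0.3% parasitemia, 2.5% hematocrit), 72 h culture at 37 C under 5% CO2. Saponin/Triton lysis with SYBR Green I, overnight RT, then fluorescence read.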

ATS95 = experiment: as above; details: P. falciparum in erythrocytes, SYBR Green DNA, 72 h; series mostly up to 12.8 µM
In short: as §1

CP203 = experiment: as above; details: P. falciparum in erythrocytes, SYBR Green DNA, 72 h; series mostly up to 12.8 µM
In short: as §1

CP215 = experiment: as above; details: P. falciparum in erythrocytes, SYBR Green DNA, 72 h; series mostly up to 12.8 µM
In short: as §1

CP286 = experiment: as above; details: P. falciparum in erythrocytes, SYBR Green DNA, 72 h; series mostly up to 12.8 µM
In short: as §1

CP335 = experiment: as above; details: P. falciparum in erythrocytes, SYBR Green DNA, 72 h; series mostly up to 12.8 µM
In short: as §1

DIV14 = experiment: as above; details: P. falciparum in erythrocytes, SYBR Green DNA, 72 h; series mostly up to 12.8 µM
In short: as §1

DIV17 = experiment: as above; details: P. falciparum in erythrocytes, SYBR Green DNA, 72 h; series mostly up to 12.8 µM
In short: as §1

7G8 = experiment: as above; details: P. falciparum in erythrocytes, SYBR Green DNA, 72 h; series mostly up to 12.8 µM
In short: as §1

GB4 = experiment: as above; details: P. falciparum in erythrocytes, SYBR Green DNA, 72 h; series mostly up to 12.8 µM
In short: as §1

W2 = experiment: as above; details: P. falciparum in erythrocytes, SYBR Green DNA, 72 h; series mostly up to 12.8 µM
In short: as §1

[3] = target: DNA dC->dU-editing enzyme APOBEC-3G (Homo sapiens) (UniProt Q9HC16); experiment: qHTS for inhibitors of Vif-A3G interactions: Validation (AID 588379)
In short: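 Yellow fluorescence (Ex 488, Em 500-530) of Vif-coexpressing HeLa A3G-eYFP cells, scanned by Acumen cytometer, reports blocked A3G degradation. Cells plated at 700/well overnight at 37 deg C before compound addition, then a further overnight compound incubation at 37 deg C.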

Measured: Potency

DNA dC->dU-editing enzyme APOBEC-3G (Homo sapiens), sequence (Q9HC16 whole entry, looked up): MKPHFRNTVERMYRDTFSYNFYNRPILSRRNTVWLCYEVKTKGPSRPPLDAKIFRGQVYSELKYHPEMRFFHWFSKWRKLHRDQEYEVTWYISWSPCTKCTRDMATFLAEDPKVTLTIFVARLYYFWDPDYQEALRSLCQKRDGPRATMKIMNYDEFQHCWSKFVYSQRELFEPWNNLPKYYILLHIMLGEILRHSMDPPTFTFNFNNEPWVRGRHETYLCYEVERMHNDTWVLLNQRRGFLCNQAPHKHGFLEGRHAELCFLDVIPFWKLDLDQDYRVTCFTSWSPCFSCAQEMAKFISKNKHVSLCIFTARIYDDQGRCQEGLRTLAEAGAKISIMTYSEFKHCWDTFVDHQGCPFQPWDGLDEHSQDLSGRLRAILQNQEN
ATP-dependent 6-phosphofructokinase (Trypanosoma brucei brucei), sequence (O15648 whole entry, looked up): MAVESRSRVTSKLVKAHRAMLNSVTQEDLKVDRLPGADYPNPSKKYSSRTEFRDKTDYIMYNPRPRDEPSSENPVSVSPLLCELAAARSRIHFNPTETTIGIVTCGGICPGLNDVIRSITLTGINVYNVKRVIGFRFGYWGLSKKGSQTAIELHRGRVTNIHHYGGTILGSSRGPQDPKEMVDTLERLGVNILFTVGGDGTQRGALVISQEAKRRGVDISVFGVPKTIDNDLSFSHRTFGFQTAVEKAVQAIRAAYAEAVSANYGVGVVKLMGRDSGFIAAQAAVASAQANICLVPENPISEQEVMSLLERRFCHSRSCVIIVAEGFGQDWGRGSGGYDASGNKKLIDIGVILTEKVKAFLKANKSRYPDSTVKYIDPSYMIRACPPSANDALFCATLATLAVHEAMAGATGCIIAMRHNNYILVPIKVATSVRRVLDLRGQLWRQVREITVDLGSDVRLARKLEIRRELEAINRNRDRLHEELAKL

OCC1OC(n2cnc3c(=S)nc[nH]c32)C(O)C1O (centres undefined)
inactive: [1] | ATS189 | ATS95 | CP203 | CP215 | CP286 | CP335 | DIV14 | DIV17
active: [2] 2.87 µM

CCC(=O)O[C@@]1(C(=O)CCl)C(C)CC2C3CCC4=CC(=O)C=C[C@@]4(C)[C@]3(F)C(O)C[C@]21C (some centres undefined)
inactive: [1] | [2]
active: 7G8 3.98 µM | ATS95 11.2 µM | CP203 13.5 µM | CP335 10.7 µM | DIV14 13.5 µM | DIV17 15.1 µM | GB4 12 µM | W2 5.36 µM

COC1CC(O[C@H]2/C(C)=C/CC3CC(C[C@]4(CCC(C)C(C5CCCCC5)O4)O3)OC(=O)[C@H]3C=C(C)/C(=N/O)C4OC/C(=C\C=C\[C@@H]2C)[C@@]43O)OC(C)C1O (some centres undefined)
inactive: [1] | [2] | CP203 | CP215
active: 7G8 12.6 µM | W2 13.5 µM

COc1ccc(-c2cc(=O)c3c(O)cc(O[C@H]4OC(COC5OC(C)C(O)C(O)[C@H]5O)C(O)C(O)C4O)cc3o2)cc1O (some centres undefined)
inactive: [2] | 7G8 | ATS189 | ATS95 | CP203 | CP215 | CP286 | CP335 | DIV14 | DIV17 | GB4

CCC1OC(=O)C(C)[C@@H](O[C@H]2C[C@@](C)(OC)C(O)C(C)O2)C(C)[C@@H](O[C@@H]2OC(C)CC(N(C)C)C2O)[C@@](C)(O)CC(C)C(=O)[C@@H](C)C(O)[C@]1(C)O (some centres undefined)
inactive: [1] | 7G8 | ATS189 | ATS95 | CP203 | CP215 | CP286 | DIV14 | DIV17 | GB4

CC(C)=CCC[C@](C)(O)C1CC=C(C)CC1 (some centres undefined)
inactive: [2] | 7G8 | ATS189 | ATS95 | CP203 | CP215 | CP286 | CP335 | DIV14 | DIV17 | GB4 | W2

C/C1=C2N=C(/C=C3N=C(/C(C)=C4\[N-]C(C)(C5N=C1C(C)(CCC(=O)NCC(C)OP(=O)([O-])O[C@H]1C(O)C(n6cnc7cc(C)c(C)cc76)O[C@@H]1CO)C5CC(N)=O)C(C)(CC(N)=O)C4CCC(N)=O)C(C)(CC(N)=O)C\3CCC(N)=O)C(C)(C)C/2CCC(N)=O.[CH2-]C1OC(n2cnc3c(N)ncnc32)C(O)C1O.[Co] (some centres undefined)
active: [2] 14.4 µM
inactive: 7G8 | ATS189 | ATS95 | CP203 | CP215 | CP286 | CP335 | DIV14 | DIV17 | GB4

CC1=C(C2=C(C)C(C(C)C)C3=C(C(=O)C(O)C3O)C2O)C(O)C2=C(C(O)C(O)C2=O)C1C(C)C (centres undefined)
inactive: [3]

O=C(O)C1=C[C@@H](O)[C@@H](O)[C@H](O)C1
inactive: [3]

COC1C=CO[C@@]2(C)Oc3c(C)c(O)c4c(O)c(c5c(nc6cc(C)ccn65)c4c3C2=O)NC(=O)/C(C)=C\C=CC(C)C(O)[C@@H](C)C(O)C(C)[C@@H](OC(C)=O)C1C (some centres undefined)
active: 7G8 3.16 µM | ATS189 12.6 µM | ATS95 10 µM | CP215 13.5 µM | CP335 13.5 µM | DIV14 1.07 µM | DIV17 0.536 µM | GB4 3.79 µM | W2 1.9 µM

C#C[C@]1(O)CCC2C3CCC4=CC(=O)CCC4C3CC[C@@]21C (some centres undefined)
inactive: [1]

CCCCCCCCCc1ccc(OCCOCCOCCOCCOCCOCCOCCOCCOCCO)cc1
inactive: ATS95 | CP286
active: 7G8 12.6 µM | W2 15.1 µM

O=C(O)C1OC(O)C(O)C(O)C1O (centres undefined)
inactive: [3]

CC(=O)OCC(=O)[C@@]12OC3(CCCC3)OC1CC1C3CCC4=CC(=O)C=C[C@@]4(C)[C@]3(F)C(O)C[C@]12C (some centres undefined)
inactive: [1]
active: 7G8 11.2 µM | W2 10.7 µM

C=Cc1c(C)/c2[n-]/c1=C\c1[n-]c(c(CC)c1C)/C=c1\[n-]c3c(c1C)C(=O)C(C(=O)[O-])C=3c1[n-]c(c(C)c1CCC(=O)[O-])\C=2.[Cu].[Na+].[Na+] (centres undefined)
inactive: [2] | CP286
active: W2 12 µM

C[C@@]12CCC(=O)C=C1C=CC1C2CC[C@]2(C)C1CC[C@@]21CCC(=O)O1 (some centres undefined)
inactive: [1] | ATS95 | CP203 | CP215 | CP286 | CP335 | DIV17 | GB4 | W2

N[C@@H]1C(O)OC(CO)C(O)C1O (some centres undefined)
inactive: [1] | 7G8 | ATS189 | ATS95 | CP286 | CP335 | DIV17 | W2

Nc1nc2ncc(CNc3ccc(C(=O)NC(CCC(=O)O)C(=O)O)cc3)nc2c(=O)[nH]1 (centres undefined)
inactive: [2] | 7G8 | ATS189 | CP203 | CP286 | CP335 | DIV17 | GB4 | W2

CCC1OC(=O)CC(O)C(C)[C@@H](O[C@@H]2OC(C)[C@H](O[C@@H]3C[C@@](C)(O)C(O)C(C)O3)C(N(C)C)C2O)[C@H](CC=O)CC(C)C(=O)/C=C/C(C)=C/[C@@H]1COC1OC(C)C(O)C(OC)[C@@H]1OC (some centres undefined)
inactive: [1] | [2]
active: CP286 1 µM | CP335 1.35 µM | W2 0.849 µM
